Results as given in PubChem BioAssay (Tox21).
Inconclusive results are not listed. Active and inactive are the calls of the source. Unless noted, calls follow the shape of the dose curve; as a rule, active = well fitted curve in the direction sought with a large enough effect in the repeat runs; inconclusive = weak or mixed curves; inactive = no such curve, though single readings can be large; an effect the other way counts as inactive or inconclusive.

Legend:
[1] = qHTS assay to identify small molecule agonists of H2AX - cell viability counter screen (AID 1224847; calls by dose curve; also: nearly all actives have a fitted effect of over 30% in size; also: potency is read from the fitted curve at half-maximal effect; as to activity change, negative = cytotoxicity: top concentration of the series differs between compounds)
Summary of the method: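 Viability of CHO-K1 (wild type) cells after 3 hr compound exposure was measured by CellTiter-Glo luminescence.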

[2] = qHTS RealTime-Glo MT Cell Viability Assay in HepG2 cells - 24 hour (AID 1224867); also: nearly all actives have a fitted effect of over 50% in size; also: potency is read from the fitted curve at half-maximal effect
Summary of the method: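 Cells + NanoLuc/prosubstrate dispensed (600 cells/well) → 5 h at 37 C/5% CO2 → compounds in DMSO transferred → 40 h incubation at 37 C, luminescence read at 0, 8, 16, 24, 32, 40 h.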

[3] = qHTS RealTime-Glo MT Cell Viability Assay in HEK293 cells - 32 hour (AID 1224868); also: nearly all actives have a fitted effect of over 50% in size; also: potency is read from the fitted curve at half-maximal effect; as to activity change, negative = cytotoxic: top concentration of the series differs between compounds
Summary of the method: (§1)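 Tox21 10K qHTS, HEK293, 600 cells/well, RealTime-Glo reagent co-dispensed with cells; 5 h preincubation, compound by pintool, 37 C, luminescence at 0–40 h.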

[4] = A CellTox Green Cytotoxicity Assay to monitor cytotoxicity in HEK293 cells - 0 hour (AID 1224869); also: nearly all actives have a fitted effect of over 50% in size
Summary of the method: (§2)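 HEK293 cells premixed with CellTox Green dye were seeded at 600 cells/well and left 5 h at 37 C/5% CO2 before pin transfer of 23 nL compound in DMSO. Fluorescence from dye bound to dead-cell DNA was read during 40 h treatment.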

[5] = qHTS RealTime-Glo MT Cell Viability Assay in HepG2 cells - 40 hour (AID 1224870); also: nearly all actives have a fitted effect of over 50% in size; also: potency is read from the fitted curve at half-maximal effect
Summary of the method: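 HepG2 cells (600/well) mixed with RealTime-Glo MT reagent, settled 5 h at 37 C/5% CO2 before compound addition. Nonlytic NanoLuc luminescence from viable-cell prosubstrate reduction read repeatedly during 40 h treatment at 37 C.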

[6] = A CellTox Green Cytotoxicity Assay to monitor cytotoxicity in HEK293 cells - 40 hour (AID 1224871); also: nearly all actives have a fitted effect of over 45% in size; also: potency is read from the fitted curve at half-maximal effect
Summary of the method: as §2

[7] = qHTS RealTime-Glo MT Cell Viability Assay in HEK293 cells - 16 hour (AID 1224872); also: nearly all actives have a fitted effect of over 50% in size; also: potency is read from the fitted curve at half-maximal effect; as to activity change, negative = cytotoxicity: top concentration of the series differs between compounds
Summary of the method: as §1

[8] = qHTS assay to identify small molecule antagonists of the estrogen related receptor (ERR) signaling pathway from Tox21 library (AID 1224848); also: nearly all actives have a fitted effect of over 50% in size; also: potency is read from the fitted curve at half-maximal effect
Summary of the method: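 ERR reporter cell line (from NTP) seeded 2,000 cells/well, rested 6 h at 37 C/5% CO2, then pin-dosed with compounds in DMSO. After 18 h at 37 C, ONE-Glo added; luminescence read after 30 min at room temperature.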

[9] = qHTS assay to identify small molecule agonists of the estrogen related receptor (ERR) signaling pathway from Tox21 library (AID 1224849; calls by dose curve; also: nearly all actives have a fitted effect of over 15% in size); conditions: ERR reporter cell line, ONE-Glo luciferase, 18 h; at 92.4 µM (top of the series) unless noted
Summary of the method: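 ERR reporter cell line (NTP) seeded, rested 6 h at 37 C/5% CO2, then pinned with Tox21 compounds in DMSO. After 18 h at 37 C, ONE-Glo luciferase luminescence was read following 30 min at room temperature.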
% is scaled to controls: 0 for no effect and ±100 for the full control effect.

CCN=C1C=CC(=C(c2ccc(N(CC)CC)cc2)c2ccc(N(CC)CC)cc2)c2ccccc21
active: Potency [1] 35.5 µM | Potency [2] 17.3 µM | Potency [3] 6.88 µM | Potency [5] 19.4 µM | Potency [6] 12.2 µM | Potency [7] 13.7 µM
inactive: Potency [4]

Nc1ncnc2c1ncn2[C@@H]1O[C@H](COP(=O)(O)O)[C@@H](O)[C@H]1O
inactive: Potency [1] | Potency [3] | Potency [4] | Potency [5] | Potency [6] | Potency [7]

c1cc2c3c(c1)ccc1cccc(c13)C2
active: Potency [8] 70.1 µM | Potency [6] 50 µM
inactive: activity change, positive = activation [9] -42.3% | Potency [2] | Potency [4] | Potency [5] | Potency [7]

CC(C)c1cccc(C(C)C)c1N1C(=O)c2ccc(O)cc2C1=O
active: Potency [1] 80 µM | Potency [2] 49 µM | Potency [5] 43.6 µM | Potency [6] 49 µM
inactive: Potency [4]

CC(=O)Nc1ccc(O)cc1
inactive: Potency [1] | Potency [2] | Potency [3] | Potency [4] | Potency [5] | Potency [6] | Potency [7]

Nc1cc(Cl)c([N+](=O)[O-])cc1O
inactive: Potency [8] | activity change, positive = activation [9] -13.4% | Potency [2] | Potency [4] | Potency [5] | Potency [6]

Cc1cc2c(C(C)C)c(O)c(O)c(C=O)c2c(O)c1-c1c(C)cc2c(C(C)C)c(O)c(O)c(C=O)c2c1O
active: Potency [8] 7.5 µM | Potency [2] 21.3 µM | Potency [3] 12 µM | Potency [5] 26.8 µM | Potency [6] 19 µM | Potency [7] 19 µM
inactive: activity change, positive = activation [9] -47.3% [at 42.5 µM] | Potency [4]

CN(C)c1ccc(N=NS(=O)(=O)O)cc1
inactive: Potency [2] | Potency [4] | Potency [5] | Potency [6]
active: Potency [1] 40.1 µM | Potency [7] 14.5 µM

S=C(SSSSSSC(=S)N1CCCCC1)N1CCCCC1
inactive: activity change, negative = cytotoxicity [1] -11.5% [at 31.6 µM] | cytotoxicity [4] -0.227% [at 15.8 µM] | activity change, negative = cytotoxic [5] -10.6% [at 15.8 µM]
active: Potency [6] 0.241 µM | Potency [7] 13.6 µM

Clc1ccc(C(c2ccccc2Cl)C(Cl)Cl)cc1 (stereo unspecified)
inactive: Potency [2] | Potency [4] | Potency [5] | Potency [6]
active: Potency [1] 101 µM

CN1[C@@H]2CC[C@@H]1CC(OC(=O)C(CO)c1ccccc1)C2 (stereo partly specified)
inactive: Potency [1] | Potency [2] | Potency [3] | Potency [4] | Potency [5] | Potency [6] | Potency [7]

O=C(NO)c1ccccc1
inactive: activity change, positive = activation [9] -48.5% | Potency [2] | Potency [4] | Potency [5]
active: Potency [8] 23.2 µM

CCN(CC)CCOC(=O)C1(C2CCCCC2)CCCCC1
inactive: Potency [2] | Potency [4] | Potency [5]
active: Potency [1] 49.2 µM | Potency [6] 23.9 µM | Potency [7] 21.3 µM

COc1cc(C(C)C)c2c(c1)S(=O)(=O)N(COc1cc(=O)n3cccc(OCCN4CCCCC4)c3n1)C2=O
active: Potency [1] 24 µM
inactive: cytotoxicity [4] -2.82% [at 15.8 µM] | activity change, negative = cytotoxic [5] -2.06% [at 15.8 µM] | activity change, negative = cytotoxicity [7] 3.24% [at 15.8 µM]

CC(CN(C)C)CN1c2ccccc2CCc2ccccc21 (stereo unspecified)
inactive: Potency [1] | Potency [2] | Potency [4] | Potency [5] | Potency [6] | Potency [7]

CC1CCCNC1 (stereo unspecified)
inactive: Potency [1] | Potency [2] | Potency [3] | Potency [4] | Potency [5] | Potency [6] | Potency [7]

CN(Cc1cc(Br)cc(Br)c1N)C1CCCCC1
inactive: Potency [8] | activity change, positive = activation [9] -11.1% [at 42.5 µM] | Potency [2] | Potency [4] | Potency [5]

C=CCCCCCCC=C
inactive: Potency [1] | Potency [3] | Potency [4] | Potency [5] | Potency [6] | Potency [7]

CC=O
active: Potency [1] 14.9 µM | Potency [2] 51.3 µM | Potency [3] 0.575 µM | Potency [5] 32.3 µM | Potency [6] 51.3 µM | Potency [7] 4.57 µM
inactive: Potency [4]

C=CC(=O)OCCN(CC)CC
inactive: Potency [1] | Potency [2] | Potency [3] | Potency [4] | Potency [5] | Potency [6] | Potency [7]

COc1ccc(-n2nc(CCC(=O)N(C)O)cc2-c2ccc(Cl)cc2)cc1
inactive: Potency [1] | Potency [2] | Potency [4] | Potency [5] | Potency [6] | Potency [7]

C/C=C/C=N/NC(=O)c1ccncc1
inactive: Potency [1] | Potency [2] | Potency [5] | Potency [7]

CN(C)CCOC(c1ccccc1)c1ccccc1 (tested in a mixture with another compound)
inactive: Potency [1] | Potency [2] | Potency [4] | Potency [5] | Potency [6] | Potency [7]

O=C(O)CCn1c2c(c3ccccc31)C[C@H](NS(=O)(=O)c1ccc(F)cc1)CC2
inactive: Potency [1] | Potency [2] | Potency [3] | Potency [4] | Potency [5] | Potency [6] | Potency [7]

Oc1ccc(-c2ccccc2)c(Cl)c1
active: Potency [1] 89.8 µM | Potency [3] 24.5 µM | Potency [7] 24.5 µM
inactive: Potency [2] | Potency [4] | Potency [5]
